# Screening results from PubChem.
# In the library only some 1.1% were active in any assay of this set; here they are far more common.
# VACV mCherry inh: qHTS for Stage-Specific Inhibitors of Vaccinia Orthopoxvirus: mCherry Reporter Primary qHTS; Vaccinia virus mCherry reporter infection, fluorescence; Potency, µM (doses to about 36.5 µM), for inactives: at the top dose activity change, negative = inhibition, actives largely listed as inhibitors; 310,000 compounds, 0.63% hits; calls by dose curve; tested in A549 cells; note: nearly all actives have a fitted effect of over 35% in size
# AmpC detergent: qHTS Inhibitors of AmpC Beta-Lactamase (assay with detergent) | 370,000 compounds, 0.041% hits | Potency, µM (top dose mostly 114 µM), without a hit: at the top dose activity change, negative = inhibition, actives largely listed as inhibitors | P00811 | AmpC hydrolysis of nitrocefin, absorbance 480 nm, 0.01% Triton;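 note: 0% = no-compound wells and -100% = no-enzyme wells; nearly all actives have a fitted effect of over 25% in size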
# Target sequence (P00811 whole entry, looked up): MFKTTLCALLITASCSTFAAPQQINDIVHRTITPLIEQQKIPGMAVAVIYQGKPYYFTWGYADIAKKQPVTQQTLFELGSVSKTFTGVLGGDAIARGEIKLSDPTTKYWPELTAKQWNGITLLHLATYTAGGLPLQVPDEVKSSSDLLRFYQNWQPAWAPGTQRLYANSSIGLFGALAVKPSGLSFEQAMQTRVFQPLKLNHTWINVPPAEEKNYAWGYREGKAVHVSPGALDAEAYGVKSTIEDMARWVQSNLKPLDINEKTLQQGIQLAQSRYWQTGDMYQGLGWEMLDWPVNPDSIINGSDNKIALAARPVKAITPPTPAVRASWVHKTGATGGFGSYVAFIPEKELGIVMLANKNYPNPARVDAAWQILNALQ
#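 20 mM phosphate pH 7.0 + 0.01% (detergent screen) or 0.0001% Triton X-100; 5.3 nM AmpC reagent; cpd preinc 15 min RT; nitrocefin (800 uM stock) to start; A480 q20 s × 4 min; Activity was normalised to no-enzyme and no-compound control wells.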
# AmpC inh no detg: qHTS Inhibitors of AmpC Beta-Lactamase (assay without detergent) | 330,000 compounds, 0.52% hits | P00811 | Potency, µM (top dose mostly 57.1 µM), for the others: at the highest dose activity change, negative = inhibition, usual class: inhibitors | AmpC nitrocefin hydrolysis, absorbance 480 nm, 0.0001% Triton;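 note: plate controls were no compound for no effect and no enzyme for full effect; nearly all actives have a fitted effect of over 20% in size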
#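 20 mM phosphate pH 7.0 + 0.01% (detergent screen) or 0.0001% Triton X-100; 5.3 nM AmpC reagent; cpd preinc 15 min RT; nitrocefin (800 uM stock) to start; A480 q20 s × 4 min; Activity was normalised to no-enzyme and no-compound control wells.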
# Vaccinia Venus: qHTS for Stage-Specific Inhibitors of Vaccinia Orthopoxvirus: Venus Reporter Primary qHTS; Vaccinia virus Venus reporter expression, fluorescence; Potency, µM (series often up to 36.5 µM), inactives show at the top dose activity change, negative = inhibition, most hits filed as inhibitors; 330,000 compounds, 0.46% hits; calls by dose curve; tested in A549 cells; note: nearly all actives have a fitted effect of over 30% in size
# Numbers without * were called inactive; i = inactive; ? = inconclusive; · = no result shown; [ ] = dose if it differs, or a comment. Unless noted, calls come from the whole dose curve; as a rule, active = well fitted curve in the direction sought with a large enough effect; inconclusive = small, poorly fitted or top-dose-only effect, or another doubt; inactive = no such curve, though single readings can be large; an effect the other way counts as inactive or inconclusive. Unless noted, % is set by controls: 0 for no effect and ±100 for the full control effect; potency is the fitted concentration of half-maximal effect.
SMILES,VACV mCherry inh,AmpC detergent,AmpC inh no detg,Vaccinia Venus
CCCCNC(=O)c1sc2ncnc(NCC3CCCO3)c2c1C (stereo unspecified),-7.1%,·,·,3.4%
CCOC(=O)N1CCN(Cc2ccc3c(c2)CN(C(=O)c2sc(C)nc2C)CCO3)CC1,-7.0%,·,·,-4.5%
C=CCn1c(NCc2cc(Cl)ccc2O)nc2ccccc21,-27.5%,-17.3%,14.1µM*,?
COc1cc2c(NC3CCN(C)CC3)nc(N3CCCCC3)nc2cc1OCCOCCN1CCCC1,?,·,·,10µM*
CN(c1ccccc1)S(=O)(=O)c1cccc(NC(=O)COC(=O)C2CCCCC2)c1,-10.2%,-2.5%,3.55µM*,-10.9%
C=CCN1CC[C@@H](O)C(=C)S1(=O)=O,-20.5%,·,·,-11.2%
CCOc1cc(/C=C2\C(=O)N(c3nc(-c4ccc(Br)cc4)cs3)N=C2c2ccccc2)ccc1O,-3.2%,-8.5%,15.8µM*,4.2%
CN(CCO)C(=O)c1cn(C2CCCN(Cc3ccc4ccccc4c3)C2)nn1 (stereo unspecified),i,·,·,-11.7%
O=C(Cn1cc(C(=O)c2ccco2)c2ccccc21)Nc1ccccc1F,-14.7%,-2.5%,28.2µM*,-8.1%
COc1cc(C(Nc2ccccn2)c2ccc3ccc(C)nc3c2O)cc(OC)c1O (stereo unspecified),12.6µM*,-7.1%,49.9%,?
CCSc1nnc(C(C)NC(=O)c2ccc(OC)cc2)n1C (stereo unspecified),-4.9%,·,·,-5.0%
CC(C)COc1ccc(CSCCNC(=S)Nc2ccccc2)cc1,·,10.2%,-32.3%,10µM*
COc1cccc(-c2cnc3c(NC=O)cc(-c4ccc(O)c(OC)c4)cn23)c1,-27.6%,·,·,-22.8%
Cc1ccc(N=Cc2ccc(N(C)C)cc2)cc1,·,?,-11.6%,3.55µM*
S=C(Nc1ccc(Cl)c(Cl)c1)NC1CCN(Cc2ccccc2)CC1,·,?,-18.9%,14.1µM*
CCOc1ccc2[nH]c3c(N4CCN(C(=O)c5ccco5)CC4)ncnc3c2c1,12.6µM*,6.7%,-10.5%,-24.1%
CN(C)C(=O)CN1CCN(C(=O)CCl)CC1,·,?,-29.1%,·
COc1cccc(-c2sc3ccccc3c2-c2ccc(OCCN3CCCC3)cc2)c1,?,·,47.4%,12.6µM*
COc1cc(-c2cc(C)c3c(OC)ccc(OC)c3n2)cc2c1OCCN(C(=O)Cn1nc(C)cc1C)C2,-20.3%,·,·,-3.9%
Cc1ccc(Cl)cc1N1CCN(S(=O)(=O)c2ccc3c(c2)NC(=O)C(C)C(=O)N3)CC1 (stereo unspecified),?,-5.1%,11.2µM*,-24.0%
Cc1nc([N+](=O)[O-])cn1CC(O)c1ccc2c(c1)OCCO2 (stereo unspecified),-1.9%,·,·,-21.1%
COc1cc(OC)c(/C=N/NC(=O)c2ccncc2)cc1Br,-4.7%,-10.1%,-27.9%,-8.2%
CN1C(=O)/C(=C/c2ccc3c(c2)OCO3)N=C1c1ccccc1,-12.7%,-7.4%,-27.2%,-6.0%
CCCN(CCC)C(=O)Cn1c(=O)n(CCCCC(=O)NC2CCCC2)c(=O)c2ccccc21,·,-1.2%,0.316µM*,3.3%
Cc1cc(CNC(=O)c2cnn(-c3nccc(-c4cc(C)sc4C)n3)c2C2CC2)on1,-2.8%,·,·,-2.8%
SMILES,VACV mCherry inh,AmpC detergent,AmpC inh no detg,Vaccinia Venus
C=CCC[C@@H](Cc1ccc(F)cc1)C(=O)OC[C@H](Cc1c[nH]c2ccccc12)NC(=O)[C@@H](CC=C)CC(=O)N[C@H](CO)Cc1ccccc1,i,·,33.3%,?
O=C1/C(=C\c2ccccc2)CN(C(=O)CCN2CCCCC2)C/C1=C/c1ccccc1,12.6µM*,·,·,11.2µM*
CC(=O)Oc1ccc2ccccc2c1C(NC(=O)Cc1ccccc1)c1ccc(Cl)cc1 (stereo unspecified),28.2µM*,-4.7%,-24.2%,?
CCc1ccc(S(=O)(=O)ON2C(=O)c3ccccc3C2=O)cc1,-1.8%,35.5µM*,-5.1%[2.29 µM],1.0%
CCN1C(=O)CC(CC(=O)N2CCC(c3nc4ccc(F)cc4[nH]3)CC2)(c2ccccc2C)C1=O (stereo unspecified),-29.3%,·,·,-5.4%
Cn1c2c(c(=O)[nH]c1=O)C(c1ccc(O)cc1)C1=C(N2)c2ccccc2C1=O (stereo unspecified),-13.3%,-0.3%,17.8µM*,-3.9%
Cc1cc(Cl)ccc1OCC(=O)Nc1cccc(-c2nc3ccccc3o2)c1,-10.6%,·,·,?
Cc1ccc2c(c1)CN(CCNC(=O)c1cccc(Cn3cccn3)c1)CC(C)O2 (stereo unspecified),-5.9%,·,·,-5.6%
CCc1cc(C(=O)N2CCc3c([nH]c4ccccc34)C2c2ccc(OC)cc2F)no1 (stereo unspecified),11.2µM*,9.4%,88.8%,-16.5%
CCOC(=O)N1CCN(c2cc(=O)n(-c3ccc(C)cc3)c(=O)[nH]2)CC1,i,-0.6%,-0.7%,-7.5%
CCOC(=O)c1nnn(-c2nonc2-n2cccc2)c1C,·,-14.0%,-11.9%,-4.8%
CC1CN(S(=O)(=O)c2cccc(C(=O)OCc3cc(=O)oc4cc(O)ccc34)c2)CC(C)O1 (stereo unspecified),·,-9.2%,-48.3%,·
Cc1c(Cl)cccc1NC(=S)NNS(=O)(=O)c1ccc([N+](=O)[O-])cc1,10µM*,3.5%,-33.0%,?
COC(=O)c1ccccc1NC(=S)NC(=O)c1ccccc1C,-4.3%,39.8µM*,-59.2%,-5.8%
CCc1c(C)sc(NC(=O)c2cccs2)c1C#N,i,1.5%,-27.1%,-6.3%
COc1ccc(C(=O)Nc2oc(-c3ccccc3)c(-c3ccccc3)c2C#N)cc1,-18.6%,-5.6%,8.91µM*,-5.8%
O=C(C[N+]1(CC#Cc2ccccc2)CCCCC1)c1ccc(Cl)cc1,10µM*,6.3%,19.1%,?
Cc1cc(C(=O)N/N=C/c2cc(Br)ccc2OC(=O)c2ccccc2)n[nH]1,·,-6.7%,-36.0%,?
CC1CCN(C(=O)CSc2nnc(Cc3cccn3C)n2-c2ccc(F)cc2)CC1,-7.3%,?,6.31µM*,1.3%
C#CCSc1nnc(-c2ccc(C)cc2)o1,10µM*,?,-12.0%,?
Cc1cc(C)nc(NC(=O)c2cnc3sccn3c2=O)n1,i,?,39.8µM*,-0.7%
Cc1cc(C(=O)NCC2CCC3(CCN(Cc4cccc(F)c4F)CC3)O2)n(C)n1 (stereo unspecified),-2.6%,·,·,-22.6%
CN(CCO)C(=O)c1cn(C2CCN(Cc3c(F)cccc3Cl)CC2)nn1,-9.4%,·,·,21.4%
C/C(=N\NC(=O)c1nnn(-c2nonc2N)c1-c1ccccc1)c1ccccc1O,2µM*,?,-35.4%,?
O=C(COC(=O)c1ccco1)Nc1nc2c(F)c(F)c(F)cc2s1,-24.1%,-10.3%,-38.6%,-15.1%
Cc1ccc(C(=O)Oc2ccc3ccc(=O)oc3c2)cc1,·,3.3%,-19.8%,·
CCN(CC)C(=O)C1CCCN(C/C(C)=C/c2ccccc2)C1 (stereo unspecified),·,-7.7%,14.5%,·
CC1=C(C(=O)NC2CCCCC2C)C2(CCC(C)CC2)OC1=O (stereo unspecified),i,?,-0.2%,-8.4%
